The values below come from PubChem BioAssay AID1085 (Emory University Molecular Libraries Screening Center, 2008).

Among all 220,000 compounds or so, about 930 (0.42%) were called active. Only a selection was taken, and actives are over-represented in it overall. Values without a mark were called inactive. Cut-off read from the data, not from the text of the source: active = inhibition above about 50%; inactive = the rest.

The target of this experiment is Glycoprotein 42 (Epstein-Barr virus (strain AG876)) (UniProt Q1HVG2). Description: Epstein-Barr virus gp42 inhibitors, primary screen, biochemical, uHTS, fluorescence polarization (AID 1085). Particulars: Fluorescence polarization binding assay, mP read-out; hits give high values; tested at 21.74 µM.
Chain of Glycoprotein 42 (Epstein-Barr virus (strain AG876)) (Q1HVG2 whole entry, looked up): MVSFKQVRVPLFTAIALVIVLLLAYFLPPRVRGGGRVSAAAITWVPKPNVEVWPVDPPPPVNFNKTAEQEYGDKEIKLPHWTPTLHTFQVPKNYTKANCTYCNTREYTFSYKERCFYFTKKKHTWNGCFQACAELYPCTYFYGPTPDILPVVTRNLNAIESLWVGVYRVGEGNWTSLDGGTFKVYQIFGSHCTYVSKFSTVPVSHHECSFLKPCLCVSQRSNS
With `O=C1NC(=O)N(c2ccc(F)cc2)C(=O)/C1=C/c1ccc2c(c1)CCCN2Cc1ccccc1`, the inhibition was 187% (active). In the case of `O=c1[nH]c(=O)n(CCc2ccccc2)c(O)c1/C=N/N1CCOCC1` it was -16.8%.

For the compound `O=C1NC(=O)N(c2ccccc2)C(=O)/C1=C/c1ccc([N+](=O)[O-])s1`, the inhibition was -9.65%. On to `Cc1cccc(N2C(=O)NC(=O)/C(=C\c3cnn(-c4ccccc4)c3)C2=O)c1`, for which the inhibition is -3.6%. In the case of `CN(C)CC1Oc2ccccc2OC1(O)c1ccccc1` (stereo not given), the inhibition is -12%.
